Results as given in PubChem BioAssay AID1851 (National Center for Advancing Translational Sciences (NCATS), 2009).
In all, about 16,000 compounds went through this assay and about 2,600 (16%) were called active. Another 20% or so got no clear call; they are omitted. These entries were drawn from the full list. Unmarked numbers belong to inactive results. The call rests on the fitted dose curve; in most records, active means well fitted curve in the direction sought with a large enough effect; inconclusive means small, poorly fitted or top-dose-only effect, or effect the other way; inactive means no such curve, though single readings can be large or run the other way.

target: Cytochrome P450 2D6 (Homo sapiens) (UniProt P10635); assay: Cytochrome panel assay with activity outcomes; settings: recombinant CYP, pro-luciferin dealkylation, luminescence, p450-cyp2d6; series mostly up to 57.1 µM; activity, negative = inhibition: at the top concentration
Sequence (P10635 whole entry, looked up): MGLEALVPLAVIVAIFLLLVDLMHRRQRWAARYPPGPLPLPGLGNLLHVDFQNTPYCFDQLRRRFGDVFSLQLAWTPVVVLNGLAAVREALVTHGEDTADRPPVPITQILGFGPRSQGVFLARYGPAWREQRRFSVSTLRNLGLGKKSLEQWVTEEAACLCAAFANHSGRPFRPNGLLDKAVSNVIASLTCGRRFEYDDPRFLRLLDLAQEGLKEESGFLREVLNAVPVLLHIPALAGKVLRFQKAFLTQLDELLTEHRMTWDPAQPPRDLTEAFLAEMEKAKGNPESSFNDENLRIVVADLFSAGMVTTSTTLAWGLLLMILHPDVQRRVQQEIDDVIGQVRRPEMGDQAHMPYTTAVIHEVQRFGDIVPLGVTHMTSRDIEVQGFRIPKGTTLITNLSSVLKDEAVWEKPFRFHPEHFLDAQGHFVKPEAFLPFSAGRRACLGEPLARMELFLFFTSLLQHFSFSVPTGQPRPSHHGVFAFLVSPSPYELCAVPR
On the % scale 0 is the no-effect control and ±100 the full control effect.

Point of comparison: `O=c1c2c(-c3ccc(Cl)cc3)csc2nc2n1CCC2`, “activity, negative = inhibition” value -19.4%. Against it:
- CC(C)CC(=O)Nc1ccccc1-c1nnn(CC(=O)N2CCc3ccccc3C2)n1 — lower, -23.8%
- Cc1nnc(SCC(=O)NCC2CCCCC2)n(N)c1=O — higher, -11.6%
- O=C(c1cc(-c2ccco2)on1)N1CCOCC1 — higher, -7.84%
- O=C(Cc1ccccc1)N/N=C/C=C/c1cccc([N+](=O)[O-])c1 — higher, -14.8%
- CC(C)CCNC(=O)C12CN(Cc3ccccc3)CC1C(c1cccc([N+](=O)[O-])c1)=NO2 (configuration not stated) — lower, -23.9%
- O=c1nc(-c2ccccc2)cn[nH]1 — higher, 5.87%
- C/C=C\C[C@@H](C)[C@@H](O)[C@H]1C(=O)N[C@@H](CC)C(=O)N(C)CC(=O)N(C)[C@@H](CC(C)C)C(=O)N[C@@H](C(C)C)C(=O)N(C)[C@@H](CC(C)C)C(=O)N[C@@H](C)C(=O)N[C@H](C)C(=O)N(C)[C@@H](CC(C)C)C(=O)N(C)[C@@H](CC(C)C)C(=O)N(C)[C@@H](C(C)C)C(=O)N1C — higher, -14.7%
- CCOC(=O)n1c(=O)n(Cc2c(Cl)cccc2Cl)c2ccccc21 — higher, -12.5%
- COCC(=O)N1CCC2(CCCN(Cc3ccccc3OC)C2)CC1 — higher, 12.4%
- CC(=O)N1CCC[C@@]2(CCN(c3ccncc3)C2)C1 — higher, -5.51%
- COc1ccc(NC(=O)N2CC[C@@]3(CCCN(C(C)=O)C3)C2)cc1 — higher, 0.963%
- COC(=O)N1CCC2(CCCN(C(=O)Nc3ccc(OC)cc3)C2)CC1 — higher, 2.1%
- COCC(=O)N1CCC2(CCCN(C(=O)Nc3cccc(F)c3)C2)CC1 — higher, 1.9%
- CCSc1nc2nc(C)cc(C)n2n1 — higher, 0.804%
- Cn1cc(C(=O)N/N=C/C(Br)=C\c2ccccc2)ccc1=O — lower, -26.6%
- CCN1CCN(c2nc3c(c(=O)[nH]c(=O)n3C)n2CCCSc2ncccn2)CC1 — higher, -7.52%
- COc1ccc(C2/C(=C(/O)c3ccccc3)C(=O)C(=O)N2CC(C)O)c(OC)c1 (configuration not stated) — higher, 1.5%
- N#Cc1sc2nc(-c3cccs3)cc(-c3ccc(Cl)cc3)c2c1N — higher, -1.86%
- COCCn1c(=O)[nH]c2cc(C(=O)N3CCN(c4ccccc4OC)CC3)ccc2c1=O — higher, -8.01%
- COCC(=O)N1CCC[C@@]2(CCN(Cc3ccc(C#N)cc3)C2)C1 — higher, -8.83%
- COCC(=O)N1CCC2(CCCN(Cc3ccccc3)C2)CC1 — higher, -3.92%
- Cc1c(NC(=S)N/N=C/c2ccc(O)cc2)c(=O)n(-c2ccccc2)n1C — higher, 4.58%
- CC(C)[C@@H]1[C@H]2CC[C@H](C2)[C@H]1N — higher, 3.78%
- Cc1ccc(Sc2cc(Cl)nc(N)n2)cc1 — higher, 18.5%
- Cc1ccc2[nH]c(=O)c(NC(N)=S)nc2c1 — lower, -20.2%
- O=C1CSc2ccc(C(=O)NCCC3=CCCCC3)cc2N1 — higher, -6.63%
- CCC(C)NC(=O)C1CCN(C(=O)c2ccccc2)CC1 (configuration not stated) — higher, 19.5%
- CCNC(=O)C1CC(=O)OC12CCCCC2 (configuration not stated) — higher, 20.8%
- O=C(Nc1cccnc1Cl)C1c2ccccc2Oc2ccccc21 — higher, 9.13%
- CCOc1ccc(-n2ccnc2SCC(=O)Nc2nnc(C)s2)cc1 — higher, 0.439%
- COc1cccc(NC(=O)CSc2nnc(CN3CCOCC3)n2C)c1 — higher, -4.66%
- COc1ccc(-n2ccnc2SCC(=O)Nc2ccc(OC)cc2OC)cc1 — higher, -14.2%
- CCOc1ccc(-n2ccnc2SCC(=O)Nc2nnc(CC)s2)cc1 — higher, -2.1%
- O=c1c2ccccc2nc2n1CCC2 — higher, 22.4%
- CC(=O)c1cc(NC(=O)c2cccc(C(F)(F)F)c2)c(=O)oc1/C=C/N(C)C — higher, -1.04%
- CC1(C)CC(=O)c2c(Cc3ccccc3)n[nH]c2C1 — higher, 10.2%
- N#C/C(=C(/O)CN1CCCCC1)c1nc(-c2ccc(Cl)cc2)cs1 — higher, 2.79%
- Cn1c(=O)c2[nH]c(-c3ccc(S(=O)(=O)O)cc3)nc2n(C)c1=O — higher, -1.78%
- COCCn1c(=O)c(-c2cccs2)nc2cnc(N3CCN(C)CC3)nc21 — higher, -2.8%
- O=c1c(-c2ccc(F)c(F)c2)nc2cncnc2n1Cc1ccccc1Cl — higher, -12.1%
- COCCn1c(=O)c(-c2ccc(OC)cc2)nc2cnc(N3CCNCC3)nc21 — higher, -8.27%
- Cc1ccc(C(=O)Cn2nnc3c(sc4nc5c(c(-c6ccccc6)c43)CCC5)c2=O)cc1 — higher, -1.52%
- Cc1ccc(C(=O)CNc2nc3c(c(=O)[nH]c(=O)n3C)n2Cc2ccccc2)cc1 — lower, -26%
- COc1ccc(NC(=O)C(=O)NNC(=O)c2cccs2)c(OC)c1 — higher, -15.1%
- Cc1c(NC(=O)C(C)N2C(=O)c3ccccc3C2=O)c(=O)n(-c2ccccc2)n1C (configuration not stated) — higher, -3.01%
- c1cncc(-c2nnc3n2C2(CCCCC2)Cc2ccccc2-3)c1 — higher, -2.67%
- Cc1cccc2c1OCC/C2=N\NC(=O)COc1ccccc1 — higher, -6.15%
- N#Cc1ccc(C2=NC(C(F)(F)F)(C(F)(F)F)c3c(n(Cc4ccco4)c(=O)[nH]c3=O)N2)cc1 — higher, 0.737%
- COCCn1c(=O)c(-c2cccs2)nc2cnc(OC)nc21 — higher, -9.81%
- NC(=O)Cn1c(=O)n(Cc2ccco2)c(=O)c2c3c(sc21)CCCCC3 — higher, -14.5%
- Cn1c(=O)c2c3c(sc2n2cnnc12)CCC3 — higher, 21.1%
- CC(=O)N(NC(=O)c1ccccc1Cl)C1CC(=O)N(c2ccc(C)cc2)C1=O (configuration not stated) — higher, 4.28%
- CCOc1cc2c(C)cc(=O)oc2cc1Cl — higher, -2.51%
- Brc1ccc(-c2csc(N3CCC(c4ccccc4)C3)n2)cc1 (configuration not stated) — higher, -13.3%
- CCOc1ccc(NC(=O)N2CCC(c3ccc(C)cc3)C2)cc1 (configuration not stated) — lower, -22.3%
- COC(=O)c1cc2n(n1)CCN(Cc1ccccc1F)C2=O — higher, -3.58%
- Cc1ccc(C(=O)NC2CCCCC2)cc1 — higher, 9.04%
- Cc1ccc(C(=O)/C=C2\NCC(C)NC2=O)cc1 (configuration not stated) — higher, -5.26%
- O=C(Oc1ccc(OC(=O)c2ccco2)c(S(=O)(=O)c2ccc(Br)cc2)c1)c1ccco1 — higher, 5.11%
- COc1ccc(NC(=O)C(c2ccc(OC)cc2)N(C)C(=O)CNC(C)=O)cc1 (configuration not stated) — higher, 10.3%
- CN(C)/C(CN1CCN(C=O)CC1)=C1\N=C(c2ccccc2)OC1=O — higher, -11.9%
- CC1CN(C(=O)c2cc3c(s2)CCC3)CC(C)O1 (configuration not stated) — higher, -0.128%
- CCOc1ccc(OCc2ccc(C(=O)N3CCc4ccccc4C3)o2)cc1 — lower, -27.5%
- COc1ccc(NC(=O)c2ccc(COc3ccccc3)o2)cc1 — higher, 25.3%
- O=c1cc(N2CCN(c3ccccc3)CC2)[nH]c(=O)n1C1CCCCC1 — higher, 17.9%
- COc1c(/C=N/Nc2nc(N3CCCCC3)nc(N3CCCCC3)n2)cccc1[N+](=O)[O-] — higher, 18.9%

For `O=C(O)NCC1CCCCC1` (tested in a mixture with another compound), the AC50 was 3.98 µM (active).
With `O=C(NCc1ccccc1)C12CN(Cc3ccccc3)CC1C(c1cccc([N+](=O)[O-])c1)=NO2` (configuration not stated) the AC50 was 5.01 µM (active).
`C[C@H]1NC(=O)NC1=O` was tested, and the AC50 was “inactive”.
For `COc1ccccc1CN1CC[C@@]2(CCCN(C(C)=O)C2)C1`, the AC50 was 3.16 µM (active).
In the case of `COC(=O)N1CCC2(CCCN(Cc3ccccc3OC)C2)CC1`, the AC50 is reported as 3.16 µM (active).
With `COCC(=O)N1CCC[C@@]2(CCN(Cc3ccccc3OC)C2)C1` the AC50 was 6.31 µM (active).
With `COc1ccccc1CN1CCCC2(CCN(C(C)=O)CC2)C1` the AC50 was 3.16 µM (active).
With `COCC(=O)N1CCC[C@@]2(CCN(Cc3ccccc3)C2)C1` the AC50 was 6.31 µM (active).
For `CC(C)(C)c1ccc(C(=O)N2CCC(C(=O)NCCC3=CCCCC3)CC2)cc1`, the AC50 was 22.4 µM (active).
For `COc1cccc(-n2ccnc2SCC(=O)Nc2nccs2)c1`, the AC50 was 12.6 µM (active).
`COc1ccc(-n2ccnc2SCC(=O)Nc2ccccc2)cc1` was tested, and the AC50 was 17.8 µM (active).
For `NC(=O)OCC(COC(N)=O)c1ccccc1`, the AC50 was 0.794 µM (active).
For `CC1=NC(C)(C)Cc2ccccc21`, the AC50 was 14.1 µM (active).
`CN(C)CCn1c(=O)n(Cc2ccco2)c(=O)c2c3c(sc21)CCCCC3` was tested, and the AC50 was 1.58 µM (active).
In the case of `O=C(COc1ccc(Br)cc1)N1CCC(c2ccccc2)C1` (configuration not stated), the AC50 is reported as 17.8 µM (active).
With `CN(CCCNC(=O)c1ccc(/C=N/O)nc1)CCCN(C)Cc1ccccc1` the AC50 was 2.82 µM (active).
With `Cc1ccc(C(=O)C2CCNCC2)cc1` the AC50 was 1.41 µM (active).
`CN1CCN(C(=O)c2ccc(COc3ccc(C(C)(C)C)cc3)o2)CC1` was tested, and the AC50 was 4.47 µM (active).

Point of comparison: `C/C(=N\NC(=O)c1ccncc1)c1ccc2ccccc2c1O`, activity, negative = inhibition -2.13% [at 11.4 µM]. Against it:
- CCSC[C@@H](N)C(=O)O — lower, -5.75% [at 11.4 µM]
- CC(C)(C)N1C(=O)[C@H]2[C@H]3[C@H](O)[C@H](O)C/C(=N/NC(=O)OCc4ccccc4)[C@@H]3CC[C@@H]2C1=O — lower, -18.8% [at 11.4 µM]
- COc1cc(N=C(N)N=C(N)N)c2ncccc2c1 — lower, -2.16% [at 11.4 µM]
- Nc1ccc(S(=O)(=O)c2ccc(NC(=O)c3cccnc3)cc2)cc1 — lower, -2.49% [at 11.4 µM]
- CCCC1c2c(ccc3ccccc23)Oc2ccc3ccccc3c21 — higher, 4.73% [at 11.4 µM]
- O=C1C(=O)c2ccccc2C(O)=C1C(CCc1ccccc1)C1=C(O)c2ccccc2C(=O)C1=O — lower, -9.56% [at 11.4 µM]
- CCc1ncc(CO)n1Cc1cccc2ccccc12 — lower, -6.66% [at 11.4 µM]
- CN(C)CCNS(=O)(=O)N(C)C — higher, 5.07% [at 11.4 µM]
- COc1cccc([C@H](O)Cn2cc(-c3cccc(CON=C(C)C)c3)nn2)c1 — higher, -1.23% [at 11.4 µM]
- CO[C@H]1COC(=O)CCC[C@@H](C)[C@H](OC)COC(=O)[C@H]2CCCN2C(=O)C/C=C\[C@@H]1C — higher, 6.78% [at 11.4 µM]

Point of comparison: `CNC[C@H](O)[C@H](O)[C@H](O)[C@H](O)CO`, “activity, negative = inhibition” value -3.38% [at 25.6 µM]. Against it:
- COc1ccc2c(c1)c(CC(=O)OCC(=O)O)c(C)n2C(=O)c1ccc(Cl)cc1 — higher, 7.38% [at 25.6 µM]
- NC(=O)OC[C@H](O)COc1ccc(Cl)cc1 — higher, 0.0944% [at 25.6 µM]
- COc1ccccc1OC[C@H](O)COC(N)=O — higher, 2.23% [at 25.6 µM]
- Cc1ncc([N+](=O)[O-])n1CCO — higher, 0.423% [at 25.6 µM]
- CC(=O)N(C[C@@H](C)C(=O)O)c1c(I)cc(I)c(N)c1I — higher, 3.85% [at 25.6 µM]
